Measurements taken from PubChem BioAssay (NCATS).
Values without a mark were called inactive. Inconclusive results are not listed. The source made the active and inactive calls. Unless noted, the call rests on the fitted dose curve; in most records, active means well fitted curve in the direction sought with a large enough effect; inconclusive means small, poorly fitted or top-dose-only effect, or another doubt; inactive means no such curve, though single readings can be large; an effect the other way counts as inactive or inconclusive.

Columns and labels:
[1] = target: Lysosomal acid glucosylceramidase (Homo sapiens) (UniProt P04062); experiment: Glucocerebrosidase-p2 (AID 348; in the data active means potency below about 10 µM; further: potency means the concentration at half of the fitted maximal effect); conditions: purified GBA, blue fluorogenic substrate, 40 min
Lysosomal acid glucosylceramidase (Homo sapiens), sequence (P04062 whole entry, looked up): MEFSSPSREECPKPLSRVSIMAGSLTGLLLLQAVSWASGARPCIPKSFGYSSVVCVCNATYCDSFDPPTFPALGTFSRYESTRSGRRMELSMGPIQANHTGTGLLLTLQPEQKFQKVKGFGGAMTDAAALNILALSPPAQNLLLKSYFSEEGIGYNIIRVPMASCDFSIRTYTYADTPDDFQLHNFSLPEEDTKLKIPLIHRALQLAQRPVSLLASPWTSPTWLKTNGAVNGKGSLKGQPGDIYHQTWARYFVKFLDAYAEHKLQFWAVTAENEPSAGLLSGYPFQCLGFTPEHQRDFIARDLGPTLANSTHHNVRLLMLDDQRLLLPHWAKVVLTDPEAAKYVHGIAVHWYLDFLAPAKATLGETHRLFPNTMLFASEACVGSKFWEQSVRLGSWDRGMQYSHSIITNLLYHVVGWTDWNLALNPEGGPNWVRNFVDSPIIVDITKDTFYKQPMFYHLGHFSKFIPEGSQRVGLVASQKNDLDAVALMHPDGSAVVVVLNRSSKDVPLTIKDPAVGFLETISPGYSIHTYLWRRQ
Method in brief: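 Normal human glucocerebrosidase (0.2 nM) with blue fluorogenic substrate (80 uM final) in citrate/phosphate pH 5.9 with 10mM sodium taurocholate, 0.01% tween-20; 40 min RT, NaOH/glycine stop; fluorescence Ex 365/Em 440; AC50 from a titration from 0.6 nM upwards.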

[2] = AP1 Signaling Pathway (AID 357; active means well fitted curve in either direction with a large enough effect, not every such curve was filed as active;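 further: ME-180 reporter cells stimulated with EGF at its EC50 level; on the % scale 0 is the no-effect control and ±100 the full control effect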); conditions: ME-180 AP-1-bla reporter, EGF-induced, beta-lactamase ratio, 5 h; at 7.69 µM (top of the series) unless noted
Method in brief: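 In this screen, ME-180 cells in Opti-MEM with 0.5% dialyzed FBS received EC50 EGF and compound titrations for 5 h. AP-1 reporter beta-lactamase was detected via CCF4 ratio, giving AC50 for positive and negative modulators.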

[3] = NFAT Signaling Pathway (AID 444; active means well fitted curve in either direction with a large enough effect, not every such curve was filed as active;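 further: carbachol stimulus at about its EC50 of 1 µM final; on the % scale 0 is the no-effect control and ±100 the full control effect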); conditions: Jurkat NFAT-bla M1, carbachol, beta-lactamase ratio, 5 h; at 7.69 µM (top of the series) unless noted
Method in brief: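 Jurkat cells carrying an NFAT-driven β-lactamase reporter and co-transfected muscarinic M1 receptor were treated with compound plus carbachol (1 uM final, an EC50 level) for 5 h at 37 °C. CCF4 loading followed for 1 h at RT; 460/530 nm ratio gave %activity.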

[4] = Stat Signaling Pathway (AID 446; active means well fitted curve in either direction with a large enough effect, not every such curve was filed as active;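 further: ME-180 cervical cancer cells given 40 pM IL-6 alongside compound; SIE-controlled beta-lactamase reporter measured as 460/530 nm FRET emission ratio; on the % scale 0 is the no-effect control and ±100 the full control effect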); conditions: ME-180 (cervical carcinoma) SIE beta-lactamase reporter, IL-6 stimulated, 5 h; at 7.69 µM (top of the series) unless noted
Method in brief: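 FRET read-out (405 nm excitation, 460/530 nm emission) of a beta-lactamase reporter under a STAT-inducible element in ME-180 cervical carcinoma cells. Cells with compound receive 40 pM IL-6 for 5 h. Values are normalised to AC90 stimulation and AC90 JAK-inhibitor controls.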

[5] = target: Glucocorticoid receptor (Homo sapiens) (UniProt P04150); experiment: GR-GFP Redistribution (AID 450;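 active means compounds whose dose series gives a full or clear partial fitted curve of increased nuclear translocation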; further: potency means the concentration at half of the fitted maximal effect); conditions: U2OS GR-GFP nuclear translocation, laser cytometry, 2 h
Glucocorticoid receptor (Homo sapiens), sequence (P04150 whole entry, looked up, the tested form may be a part): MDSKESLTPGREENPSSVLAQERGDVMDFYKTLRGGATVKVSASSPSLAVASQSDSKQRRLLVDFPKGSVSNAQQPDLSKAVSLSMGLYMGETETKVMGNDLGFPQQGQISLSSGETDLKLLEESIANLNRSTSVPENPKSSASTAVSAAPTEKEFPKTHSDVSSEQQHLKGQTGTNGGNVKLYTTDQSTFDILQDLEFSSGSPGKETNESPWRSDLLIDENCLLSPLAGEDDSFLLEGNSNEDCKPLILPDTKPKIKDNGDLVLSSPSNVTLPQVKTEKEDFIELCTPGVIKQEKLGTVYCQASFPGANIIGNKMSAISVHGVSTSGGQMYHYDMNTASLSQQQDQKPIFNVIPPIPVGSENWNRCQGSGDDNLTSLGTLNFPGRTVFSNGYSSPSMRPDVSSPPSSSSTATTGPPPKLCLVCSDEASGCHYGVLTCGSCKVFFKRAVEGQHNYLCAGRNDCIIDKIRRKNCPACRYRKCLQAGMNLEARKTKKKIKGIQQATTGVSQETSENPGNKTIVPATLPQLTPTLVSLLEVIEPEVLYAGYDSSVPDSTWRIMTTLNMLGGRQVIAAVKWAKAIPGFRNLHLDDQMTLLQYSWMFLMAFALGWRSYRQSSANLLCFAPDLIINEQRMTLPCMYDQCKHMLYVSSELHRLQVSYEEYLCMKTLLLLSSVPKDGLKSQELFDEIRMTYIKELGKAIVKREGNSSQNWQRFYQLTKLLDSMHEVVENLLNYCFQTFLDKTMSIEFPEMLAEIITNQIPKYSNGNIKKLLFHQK

[6] = target: Glucocorticoid receptor (Homo sapiens) (UniProt P04150); experiment: GR-EFC Redistribution (AID 451; calls by dose curve; further: potency means the concentration at half of the fitted maximal effect); conditions: CHO-K1 GR-EFC translocation, beta-gal luminescence, 2 h
Method in brief: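 CHO-K1 cells stably expressing nuclear-localized β-gal enzyme acceptor and GR fused C-terminally to the enzyme donor fragment; ligand-driven nuclear translocation restores β-gal by complementation. Compounds titrated up to 46 uM final, 2 h at 37 °C; luminescence read.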

[7] = target: Mitogen-activated protein kinase 10 (Mus musculus) (UniProt Q61831); experiment: JNK3 AlphaScreen Assay (AID 530; active means well fitted curve in either direction with a large enough effect, not every such curve was filed as active;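 further: kinase came from lysate of stimulated human HepG2 cells; signal reports phosphorylation of biotinylated GST-cJun 1-79 at Ser73 with 10 µM ATP; on the % scale 0 is the no-effect control and ±100 the full control effect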); conditions: JNK3 lysate, c-Jun phosphorylation; series mostly up to 57.1 µM
Method in brief: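 Biotinylated GST-cJun(1-79) served as substrate for JNK3 in HepG2 lysates stimulated with IL-1beta and TNF-alpha. ATP was 10 uM final, pH 7.6. Ser73 phosphorylation was quantified by AlphaScreen (680 nm excitation).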

[8] = target: 3',5'-cyclic-AMP phosphodiesterase 4B (Homo sapiens) (UniProt Q07343); experiment: qHTS Assay for Inhibitors of PDE-IV (AID 607; active means well fitted activation curve with a large enough effect in the main read-out, with a control signal flat, not every such curve was filed as active; further: % of control where 0% means no effect); conditions: HEK293 ACTOne CNG channel cells, membrane potential fluorescence; series mostly up to 22.9 µM
3',5'-cyclic-AMP phosphodiesterase 4B (Homo sapiens), sequence (Q07343 whole entry, looked up): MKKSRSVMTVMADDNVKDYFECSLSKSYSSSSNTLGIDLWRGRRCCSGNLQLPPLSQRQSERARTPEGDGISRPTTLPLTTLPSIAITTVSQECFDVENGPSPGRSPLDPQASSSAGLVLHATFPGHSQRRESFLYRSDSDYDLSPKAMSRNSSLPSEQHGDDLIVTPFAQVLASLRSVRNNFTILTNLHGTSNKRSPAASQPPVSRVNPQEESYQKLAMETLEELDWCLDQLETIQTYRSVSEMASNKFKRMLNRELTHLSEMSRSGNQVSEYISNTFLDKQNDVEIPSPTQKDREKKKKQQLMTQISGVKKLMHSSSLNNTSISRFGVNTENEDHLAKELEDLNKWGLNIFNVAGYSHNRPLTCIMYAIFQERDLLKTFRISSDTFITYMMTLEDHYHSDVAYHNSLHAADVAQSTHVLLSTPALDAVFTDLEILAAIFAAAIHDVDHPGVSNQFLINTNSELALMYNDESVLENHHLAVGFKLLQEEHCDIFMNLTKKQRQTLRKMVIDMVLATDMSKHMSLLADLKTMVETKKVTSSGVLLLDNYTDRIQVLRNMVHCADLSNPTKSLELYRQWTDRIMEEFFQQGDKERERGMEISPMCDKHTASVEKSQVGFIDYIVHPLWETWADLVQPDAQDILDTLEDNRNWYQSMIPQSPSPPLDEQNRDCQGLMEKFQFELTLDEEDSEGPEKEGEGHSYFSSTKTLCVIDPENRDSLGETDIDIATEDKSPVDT
Method in brief: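 Cell-based read-out of cAMP via a modified cyclic nucleotide-gated channel and membrane potential dye (535/590 nm) in HEK293 cells expressing PDE4 endogenously. Compounds tested up to 22.9 uM final; 100 uM RO 20-1724 reference.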

[9] = target: Dual specificity protein kinase CLK4 (Homo sapiens) (UniProt Q9HAZ1); experiment: qHTS Assay for Inhibitors of CDC-like Kinase 4 (Kinase-Glo Assay) (AID 1770); conditions: recombinant Clk4, Kinase-Glo ATP depletion luminescence; series mostly up to 66.7 µM; further: nearly all actives have a fitted effect of over 65% in size; further: potency means the concentration at half of the fitted maximal effect
Dual specificity protein kinase CLK4 (Homo sapiens), sequence (Q9HAZ1 whole entry, looked up): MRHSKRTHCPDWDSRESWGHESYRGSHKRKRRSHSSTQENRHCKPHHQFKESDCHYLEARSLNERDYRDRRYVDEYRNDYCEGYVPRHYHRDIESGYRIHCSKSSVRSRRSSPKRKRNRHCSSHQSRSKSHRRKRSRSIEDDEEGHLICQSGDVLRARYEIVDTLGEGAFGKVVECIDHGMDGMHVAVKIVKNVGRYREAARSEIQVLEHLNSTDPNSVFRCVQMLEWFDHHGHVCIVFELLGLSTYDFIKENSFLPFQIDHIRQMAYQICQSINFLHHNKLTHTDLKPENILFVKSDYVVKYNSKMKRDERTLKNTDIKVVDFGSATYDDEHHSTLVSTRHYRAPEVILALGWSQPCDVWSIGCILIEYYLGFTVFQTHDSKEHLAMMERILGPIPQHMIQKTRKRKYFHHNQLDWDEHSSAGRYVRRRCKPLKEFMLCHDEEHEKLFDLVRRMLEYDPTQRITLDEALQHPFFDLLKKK
Method in brief: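 Luminescent ATP-depletion read-out (Kinase-Glo) after 4.5 h room-temperature reaction of Clk4 (25 nM final) with RS peptide (100 uM) and ATP (1 uM), pH 7.5 Tris buffer with MgCl2 and DTT.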

[10] = target: Dual specificity protein kinase CLK4 (Homo sapiens) (UniProt Q9HAZ1); experiment: qHTS Assay for Inhibitors of CDC-like Kinase 4 (ADP-Glo Assay) (AID 1771); conditions: recombinant CLK4, ADP-Glo luminescence; series mostly up to 80 µM; further: nearly all actives have a fitted effect of over 70% in size; further: potency means the concentration at half of the fitted maximal effect
Method in brief: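 25 nM Clk4, 100 uM RS peptide, 1 uM ATP (final); 2 mM MgCl2, 0.5 mM EGTA, 2.5 mM DTT, 0.01% Triton X-100; 1 hr RT. ADP-Glo readout: ATP depletion 45 min, conversion/luciferase 30 min, luminescence.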

[11] = target: Dual specificity protein kinase CLK4 (Homo sapiens) (UniProt Q9HAZ1); experiment: qHTS Assay for Inhibitors of CDC-like Kinase 4 (ADP-FP Assay) (AID 1795); conditions: Transcreener ADP fluorescence polarization; series mostly up to 50 µM; further: nearly all actives have a fitted effect of over 60% in size; further: potency means the concentration at half of the fitted maximal effect
Method in brief: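 Kinase activity was measured as ADP production using Transcreener orange tracer (4 nM) and ADP antibody (1 ug/mL) fluorescence polarization, with ADP calculated from a calibration curve. The 1 h reaction contained 6.25 nM Clk4, 1 uM ATP and 100 uM RS peptide at pH 7.5 with Mg2+.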

[12] = target: Ubiquitin carboxyl-terminal hydrolase 1 (Homo sapiens) (UniProt O94782); experiment: Inhibitors of USP1/UAF1: Pilot qHTS (AID 504865); conditions: purified USP1/UAF1, Ub-rhodamine cleavage fluorescence; series mostly up to 54.9 µM; further: nearly all actives have a fitted effect of over 35% in size; further: potency means the concentration at half of the fitted maximal effect
Ubiquitin carboxyl-terminal hydrolase 1 (Homo sapiens), sequence (O94782 whole entry, looked up): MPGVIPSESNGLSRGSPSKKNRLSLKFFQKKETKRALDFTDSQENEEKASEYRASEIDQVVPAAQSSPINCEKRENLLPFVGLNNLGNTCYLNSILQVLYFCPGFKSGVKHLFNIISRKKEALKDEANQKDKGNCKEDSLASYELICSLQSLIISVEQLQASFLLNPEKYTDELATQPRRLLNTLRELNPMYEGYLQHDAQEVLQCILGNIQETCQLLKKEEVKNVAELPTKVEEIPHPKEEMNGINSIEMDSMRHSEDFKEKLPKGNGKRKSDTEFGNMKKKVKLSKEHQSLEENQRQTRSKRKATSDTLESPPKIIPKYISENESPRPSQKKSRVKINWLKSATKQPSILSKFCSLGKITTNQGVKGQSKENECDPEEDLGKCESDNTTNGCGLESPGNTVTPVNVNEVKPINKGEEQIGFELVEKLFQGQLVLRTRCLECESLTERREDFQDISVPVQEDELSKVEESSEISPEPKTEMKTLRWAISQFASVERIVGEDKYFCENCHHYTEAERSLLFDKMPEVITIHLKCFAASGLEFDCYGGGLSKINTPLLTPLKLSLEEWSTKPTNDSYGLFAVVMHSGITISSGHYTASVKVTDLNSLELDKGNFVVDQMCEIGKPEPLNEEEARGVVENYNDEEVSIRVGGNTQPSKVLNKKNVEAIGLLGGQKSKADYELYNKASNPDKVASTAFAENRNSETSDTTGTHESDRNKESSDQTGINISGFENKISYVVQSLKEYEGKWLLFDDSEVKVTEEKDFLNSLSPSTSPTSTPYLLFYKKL
Method in brief: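 Deubiquitinase activity followed as kinetic rhodamine fluorescence release from 150 nM Ub-Rho. 1 nM USP1/UAF1 with compound, after 15 min room-temperature preincubation, in HEPES pH 7.8 buffer containing TCEP, EDTA, BSA and Tween-20.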

[13] = Primary qHTS for small molecule stabilizers of the endoplasmic reticulum resident proteome: Secreted ER Calcium Modulated Protein (SERCaMP) assay (AID 1508630); conditions: SH-SY5Y GLuc-SERCaMP (Gaussia luciferase released on ER calcium loss) secretion, thapsigargin, luminescence; series mostly up to 38.4 µM; further: on the % scale 0 is the no-effect control and ±100 the full control effect
Method in brief: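 The SH-SY5Y reporter protocol was run at 3 concentrations up to 38.3 uM (primary) or 11 concentrations (follow-up): 16 h compound, 100 nM thapsigargin for 4 h, then extracellular luciferase luminescence.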

[14] = target: Cytochrome P450 3A4 (Homo sapiens) (UniProt P08684); experiment: qHTS Assay for Inhibitors and Substrates of Cytochrome P450 3A4 (AID 884); conditions: recombinant CYP3A4, Luciferin-PPXE luminescence; series mostly up to 57.1 µM; further: potency means the concentration at half of the fitted maximal effect; nearly all actives have a fitted effect of over 50% in size
Cytochrome P450 3A4 (Homo sapiens), sequence (P08684 whole entry, looked up): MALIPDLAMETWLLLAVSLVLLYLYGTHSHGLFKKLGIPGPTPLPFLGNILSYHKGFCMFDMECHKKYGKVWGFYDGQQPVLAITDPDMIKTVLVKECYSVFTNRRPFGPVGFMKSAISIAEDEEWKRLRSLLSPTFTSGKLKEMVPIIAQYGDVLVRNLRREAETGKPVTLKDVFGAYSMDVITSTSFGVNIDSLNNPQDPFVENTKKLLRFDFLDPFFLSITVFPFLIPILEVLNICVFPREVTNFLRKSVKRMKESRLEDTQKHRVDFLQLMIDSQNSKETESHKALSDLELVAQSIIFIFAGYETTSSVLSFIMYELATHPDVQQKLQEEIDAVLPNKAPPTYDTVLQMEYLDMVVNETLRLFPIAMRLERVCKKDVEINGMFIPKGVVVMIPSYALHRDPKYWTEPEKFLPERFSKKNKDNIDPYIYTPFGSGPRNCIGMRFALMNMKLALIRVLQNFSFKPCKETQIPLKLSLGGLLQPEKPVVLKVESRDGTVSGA
Method in brief: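 Luminescent readout of luciferin produced by CYP3A4 (20 nM) dealkylation of Luciferin-PPXE, 25 uM (its KM). NADPH-driven reaction ran 60 min at RT after 10 min compound preincubation; data scaled to 57 uM ketoconazole as 100% inhibition.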

[15] = target: Cytochrome P450 3A4 (Homo sapiens) (UniProt P08684); experiment: qHTS Assay for Activators of Cytochrome P450 3A4 (AID 885); conditions: recombinant CYP3A4, Luciferin-PPXE luminescence, 60 min; series mostly up to 57.1 µM; further: nearly all actives have a fitted effect of over 65% in size
Method in brief: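 Luminescent readout of luciferin formed from 25 uM Luciferin-PPXE (KM level) by 20 nM CYP3A4 in 200 mM KPO4, with 60 min NADPH-driven reaction at room temperature after 10 min compound exposure. Ketoconazole (57 uM) defined 100% inhibition.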

[16] = target: Cytochrome P450 2C19 (Homo sapiens) (UniProt P33261); experiment: qHTS Assay for Inhibitors and Substrates of Cytochrome P450 2C19 (AID 899); conditions: recombinant CYP2C19, luciferin-H EGE luminescence; series mostly up to 57.1 µM; further: potency means the concentration at half of the fitted maximal effect; nearly all actives have a fitted effect of over 60% in size
Cytochrome P450 2C19 (Homo sapiens), sequence (P33261 whole entry, looked up): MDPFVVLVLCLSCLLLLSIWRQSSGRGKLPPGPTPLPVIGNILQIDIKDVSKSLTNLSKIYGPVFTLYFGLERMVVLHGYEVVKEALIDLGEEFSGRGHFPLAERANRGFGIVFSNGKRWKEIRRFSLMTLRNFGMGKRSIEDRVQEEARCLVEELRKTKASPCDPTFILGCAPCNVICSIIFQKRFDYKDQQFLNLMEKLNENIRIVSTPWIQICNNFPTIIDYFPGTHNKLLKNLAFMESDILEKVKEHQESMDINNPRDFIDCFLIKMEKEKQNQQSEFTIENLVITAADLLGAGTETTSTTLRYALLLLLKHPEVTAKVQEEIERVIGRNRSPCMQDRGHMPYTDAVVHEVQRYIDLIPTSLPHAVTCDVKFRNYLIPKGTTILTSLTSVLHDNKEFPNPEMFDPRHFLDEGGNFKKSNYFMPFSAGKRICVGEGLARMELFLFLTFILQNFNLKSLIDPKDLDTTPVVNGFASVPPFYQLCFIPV
Method in brief: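 In 50mM KPO4, the reaction held 5nM enzyme and KM-level (10uM) Luciferin-H EGE; it ran 60 min at 37C after NADPH regeneration and a 10 min compound preincubation. Luminescence values were scaled to 57uM ketoconazole as complete inhibition.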

Row | SMILES | Potency [1] [µM] | activity change, negative = inhibition [2] [%] | activity change, negative = inhibition [3] [%] | activity, negative = inhibition [4] [%] | Potency [5] [µM] | Potency [6] [µM] | Potency [7] | Potency [8] | Potency [9] | Potency [10] | Potency [11] | Potency [12] | outcome [13] | Potency [14] | Potency [15] | Potency [16]
1 | COc1ncc2nc(-c3ccccc3)c(=O)n(C3CC3)c2n1 | > 11.4 | -10.7 | 7.49 | -13.4 | > 9.22 | > 46 | inactive | inactive | inactive | inactive | inactive | inactive | inactive |  |  | 
2 | COCCn1c(=O)c(C)nc2cnc(N3CCOCC3)nc21 | > 11.4 | -1.95 | -1.73 | -12.9 | > 9.22 | > 46 | inactive | inactive | inactive | inactive | inactive | inactive | inactive |  |  | 
3 | COc1ncc2nc(-c3ccccc3)c(=O)n(CCC#N)c2n1 | > 11.4 | -23.7 | -5.79 | -14.9 | > 9.22 | > 46 | inactive | inactive | inactive | inactive | inactive | inactive | inactive |  |  | 
4 | Cn1c(=O)c(-c2ccc(F)cc2)nc2cnc(Nc3ccccc3)nc21 | > 11.4 | 4.86 | -9.42 | -5.13 | > 9.22 | > 46 | inactive |  | inactive | inactive | inactive | inactive | inactive |  |  | 
5 | COc1ccc2[nH]cc(CCNc3cc(-c4ccccc4Cl)ncn3)c2c1 | > 11.4 | 0.747 | 9.26 | -11.7 | > 46 | > 46 | inactive | inactive | 12.6 µM (active) | 12.6 µM (active) | 12.6 µM (active) | 20 µM (active) | inactive |  |  | 
6 | COCCn1c(=O)c(CCc2ccccc2)nc2cnc(N3CCOCC3)nc21 | > 11.4 | -24.7 | -12.9 | -3.32 | > 9.22 | > 46 | inactive | inactive | inactive | inactive | inactive | inactive | inactive |  |  | 
7 | CN(C)c1ncc2nc(-c3ccc(Cl)cc3)c(=O)n(CCC#N)c2n1 | > 11.4 | 7.51 | 17.6 | 17.6 | > 9.22 | > 46 | inactive | inactive | inactive | inactive | inactive | inactive | inactive |  |  | 
8 | COc1ncc2nc(C)c(=O)n(Cc3ccc(F)cc3)c2n1 | > 11.4 | -12.3 | -2.65 | -17.5 | > 9.22 | > 46 | inactive | inactive | inactive | inactive | inactive | inactive | inactive |  |  | 
9 | Cc1cnc(CNc2ncncc2-c2cccc(NS(C)(=O)=O)c2)cn1 | > 11.4 | 3.85 | -0.565 | 13.1 | > 46 | > 46 | inactive | inactive | inactive | inactive | inactive | inactive | inactive | 3.16 µM (active) | inactive | 
10 | COc1ccccc1-c1cc(N(C)Cc2ccco2)ncn1 | > 11.4 | 28.4 | -15.8 | 5.75 | > 46 | > 46 | inactive | inactive | 28.2 µM (active) | 35.5 µM (active) | inactive | inactive | inactive |  |  | 3.98 µM (active)
11 | COc1ccc(-c2nc3cncnc3n(-c3ccccc3)c2=O)cc1 | > 11.4 | -9.87 | -10.5 | -2.81 | > 9.22 | > 46 | inactive |  | inactive | inactive | inactive | inactive | inactive |  |  | 
12 | Cc1cnc(CNc2cc(-c3ccc4c(c3)OCO4)ncn2)cn1 | > 11.4 | -3.49 | 7.15 | -3.34 | > 46 | > 46 | inactive | inactive | 3.98 µM (active) | 3.55 µM (active) | 12.6 µM (active) | inactive | inactive |  |  | 
13 | COc1ccc(-c2nc3cnc(N(C)C)nc3n(C)c2=O)cc1 | > 11.4 | 11 | 6.21 | 10.4 | > 9.22 | > 46 | inactive | inactive | inactive | inactive | inactive | inactive | inactive |  |  | 
